Source: PubChem BioAssay (National Center for Advancing Translational Sciences (NCATS))
This is a sample that favours compounds with a hit; in the whole collection about 10% have one here.
BAZ2B block: BAZ2B (human) inhibition; 4.4% of 360,000 active; AID 504333; Potency, µM (titrated, usually from 114 µM), usual class: inhibitors; AlphaScreen BAZ2B-H3K14Ac peptide displacement; Q9UIF8; note: nearly all actives have a fitted effect of over 60% in size
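Compounds, titrated to a top concentration of 110 uM, were incubated 30 min at room temperature with preformed BAZ2B/acetyl-K14 H3 peptide complex (50 nM each). Proximity signal was measured by AlphaScreen after 20 min with beads.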
CtBP-E1A inh: blocks the CtBP interaction with E1A. AlphaScreen GST-E1A/His-CtBP binding, 1536-well; active compounds read low. activity change, % (no concentration beside the values). 0.49% of 340,000 active; in the data active = activity change below about -65%; inconclusive = mostly about -30% to -63%
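In 5 uL wells, 23 nL compound meets equimolar GST-E1A and His-CtBP (5X stock 125 nM each) for 2 h, 37 °C. Beads (5X, 50 ug/mL) then 1 h, 37 °C, dark.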
HP1b binding inh: HP1-beta chromodomain-methylated histone interaction inhibition; AlphaScreen HP1-beta / biotin-H3K9me3 peptide binding; Potency, µM (doses to about 114 µM), usual class: inhibitors; 0.56% of 390,000 active; P83916; note: nearly all actives have a fitted effect of over 70% in size
Target sequence (P83916 whole entry, looked up): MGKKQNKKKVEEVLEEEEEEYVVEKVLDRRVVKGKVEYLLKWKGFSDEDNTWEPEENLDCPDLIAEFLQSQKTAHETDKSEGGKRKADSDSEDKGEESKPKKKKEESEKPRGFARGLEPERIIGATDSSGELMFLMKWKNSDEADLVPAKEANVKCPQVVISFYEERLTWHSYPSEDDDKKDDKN
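Compound inhibition of the preformed complex between 50 nM HP1-beta and 50 nM biotinylated H3K9me3 peptide was read by AlphaScreen. Buffer was PBS pH 7.4 with 0.01% Tween-20. Incubations ran 30 min at room temperature, with 10 ug/mL donor/acceptor beads.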
JMJD2A Tudor: JMJD2A Tudor domain (human) inhibition; AlphaScreen JMJD2A-Tudor / H3K4me3 peptide binding; Potency, µM (series often up to 114 µM), hits mostly inhibitors; 4.4% of 390,000 active; AID 504339; note: nearly all actives have a fitted effect of over 50% in size
G9a inh: inhibitors of human histone lysine methyltransferase G9a. Q96KQ7. G9a H3K9 monomethylation, AlphaScreen, 2 h. Potency, µM (titrated, usually from 102 µM), actives largely listed as inhibitors. 8.8% of 350,000 active. AID 504332; note: nearly all actives have a fitted effect of over 75% in size
Target sequence (Q96KQ7 913-1193 limits assumed): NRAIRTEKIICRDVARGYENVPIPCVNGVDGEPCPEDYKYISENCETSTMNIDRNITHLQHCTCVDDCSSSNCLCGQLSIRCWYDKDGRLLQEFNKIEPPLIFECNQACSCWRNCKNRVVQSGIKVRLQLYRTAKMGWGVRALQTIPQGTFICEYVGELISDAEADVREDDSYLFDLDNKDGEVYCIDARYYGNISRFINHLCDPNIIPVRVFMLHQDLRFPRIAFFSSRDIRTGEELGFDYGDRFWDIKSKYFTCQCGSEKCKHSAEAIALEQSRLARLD
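Compounds were preincubated with 20 nM G9a for 15 min, after which biotinylated H3K9 peptide (500 nM) and SAM (20 uM) started a 2 h room-temperature reaction. Monomethylated product was quantified by antibody-based AlphaScreen chemiluminescence.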
Six1-Eya2 inh: inhibitors of human Six1/Eya2 interaction; AlphaScreen GST-Six1/His-Eya2 binding, biochemical; active compounds read low; AID 651725; 0.56% of 360,000 active; activity change, % (test concentration not listed); in the data active = activity change below about -65%; inconclusive = mostly about -30% to -63%
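Homogeneous AlphaScreen proximity assay pairing GST-Six1 with His-tagged Eya2 (added as 5X mix: 250 nM and 500 nM) in 50 mM Tris pH 8.0, 300 mM NaCl, 1 mM TCEP. Glutathione donor and nickel acceptor beads; 1 h, 37 °C, dark.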
Each line names hits and unclear results; the compound was inactive in the other large screens; ! = not confirmed by another sample. Unless noted, calls come from the whole dose curve; as a rule, active = well fitted inhibition curve with a large enough effect; inconclusive = small, poorly fitted or top-dose-only effect; inactive = no such curve, though single readings can be large or run the other way.

O=C(CSc1nnc(-c2cc3ccccc3cc2O)n1Cc1ccco1)N1CCc2ccccc2C1	G9a inh inconclusive
O=C(NCc1ccccc1)C1CCCN1S(=O)(=O)c1ccc(F)cc1 (centres undefined)	BAZ2B block inconclusive, CtBP-E1A inh -81.0 (no result: G9a inh)
CCOc1ccc2nc(CN3CCN(Cc4ccccc4OCC)C(CCO)C3)ccc2c1 (centres undefined)	G9a inh inconclusive
O=C(CC1N=C2c3ccccc3N=C(SCc3ccccc3Cl)N2C1=O)NC1CCCCC1 (centres undefined)	none (no result: CtBP-E1A inh, Six1-Eya2 inh)
CC1=C(/C=C/C(C)=C\C=C\C(C)=C\C(=O)O)C(C)(C)CCC1	G9a inh 22.4µM! (no result: BAZ2B block, CtBP-E1A inh, HP1b binding inh, JMJD2A Tudor, Six1-Eya2 inh)
Cc1ccc2nc(-c3ccccc3)cn2c1	none
COc1ccc(CNC(=O)CSc2ncn[nH]2)cc1	G9a inh 2.8µM
CCc1ccc(C2c3c(n[nH]c3C)C(=O)N2c2ccc(C)cc2)cc1 (centres undefined)	none (no result: BAZ2B block, CtBP-E1A inh, Six1-Eya2 inh)
O=c1ccn(-c2ccccc2)[nH]1	none
COc1cc(CN2CCN(Cc3ccc4cc(F)ccc4n3)CC2CCO)cc(OC)c1 (centres undefined)	none
CCOc1ccc(NC(=O)c2cc(-c3ccc(C)c(F)c3)on2)c([N+](=O)[O-])c1	G9a inh inconclusive (no result: CtBP-E1A inh, Six1-Eya2 inh)
COCCn1c(=S)[nH]c2cc(OC)c(OC)cc2c1=O	JMJD2A Tudor 89.1µM, G9a inh inconclusive
CCN(CC)CCCOc1ccc(C)cc1Br	BAZ2B block 79µM, HP1b binding inh inconclusive, JMJD2A Tudor 14µM, G9a inh 20µM
O=C(CCn1c(=O)c2cccn2c2cccnc21)NCc1cccc(Br)c1	none (no result: CtBP-E1A inh, Six1-Eya2 inh)
O=C1CSC(=S)N1CC1CCCO1 (centres undefined)	none
CC1CCCCN1S(=O)(=O)c1ccc2[nH]c(=O)cc(C(=O)NCCc3ccc(Cl)cc3)c2c1 (centres undefined)	none (no result: CtBP-E1A inh, Six1-Eya2 inh)
O=C(CSc1nc2ccc([N+](=O)[O-])cc2[nH]1)NC1CCCCCC1	G9a inh 45µM
CC(=O)c1cccc(OCc2cc(C(=O)N3C[C@@H](C)O[C@@H](C)C3)no2)c1	G9a inh 45µM
CCCN1Cc2cccc(C(=O)Nc3ccc4c(c3)OCO4)c2C1=O	BAZ2B block inconclusive
S=c1nccc(-c2ccc(Cl)cc2)[nH]1	none
O=C(CSc1nc2ccccc2s1)NNC(=S)Nc1ccc(Cl)cc1	G9a inh 40µM
CC(C)CC1C(=O)N(Cc2cn(CCC3OCCO3)nn2)CCS(=O)(=O)N1Cc1ccc(-c2ccc(Cl)c(Cl)c2)cc1 (centres undefined)	none (no result: BAZ2B block, HP1b binding inh, JMJD2A Tudor, G9a inh)
COc1cc(C(C)=O)ccc1OCC(O)CNCC1(N2CCCCC2)CCCCC1 (centres undefined)	BAZ2B block 50µM, HP1b binding inh inconclusive, JMJD2A Tudor 3.2µM, G9a inh 28µM
COc1ccc(CNC(=O)COC(=O)[C@@H]2CCCN2C(=O)c2cccs2)cc1	none (no result: BAZ2B block, G9a inh)
Cc1cc(OCCN2CCOCC2)ccc1C(C)C	BAZ2B block 50µM, HP1b binding inh inconclusive, JMJD2A Tudor 14µM
OC(CNCCc1ccc(Cl)cc1)COc1cc(Cl)ccc1Cl (centres undefined)	none
CCOc1cc(/C=C2\C(=N)N3N=C(C)SC3=NC2=O)ccc1OCCOc1cccc(OC)c1	none
CCN1C(=O)[C@H]2[C@@H](c3ccc(C(F)(F)F)cc3)N[C@]3(CCCN(Cc4ccc(OC)cc4)C3=O)[C@H]2C1=O	none (no result: BAZ2B block, HP1b binding inh, JMJD2A Tudor, G9a inh)
COc1ccc(C(=O)CC(=O)C(=O)NCCc2cccc(C)c2)cc1	none
O=C(N/N=C/c1cc(Br)c(O)c(Br)c1)c1cc2c(ccc3ccccc32)o1	BAZ2B block 39.8µM, HP1b binding inh inconclusive, JMJD2A Tudor 79.4µM, G9a inh inconclusive, Six1-Eya2 inh inconclusive
COc1ccc(C(=O)NC(=S)NC2CCSC2=O)cc1 (centres undefined)	G9a inh 10µM
COc1cc(C)c(Cl)cc1S(=O)(=O)NCc1ccco1	none
Fc1ccc(C2c3cccn3CCN2C(=S)Nc2cccc(F)c2)cc1 (centres undefined)	BAZ2B block inconclusive
COc1ccc(N2CCN(S(=O)(=O)c3ccc(-n4cnnn4)c(C)c3)CC2)cc1	G9a inh 7.1µM
Cc1nn(C)c(-c2n[nH]c(=S)n2Cc2ccco2)c1Cl	JMJD2A Tudor 22µM, G9a inh 6.3µM
COc1cc(/C=C2\C(=N)N3N=C(S(C)(=O)=O)SC3=NC2=O)cc(OC)c1OCCOc1ccccc1C	BAZ2B block 56µM, HP1b binding inh inconclusive, JMJD2A Tudor 79µM, G9a inh inconclusive
Nc1nc(CN2CCc3ccccc3C2)nc(Nc2ccccc2)n1	BAZ2B block 50µM, JMJD2A Tudor 79µM, G9a inh inconclusive
C#CCOCCOCCOCCNc1nc(N2CCN(C(=O)Cn3cc(CCCN=C(N)N)nn3)CC2)nc(N2CCN(C(=O)[C@H](C(C)C)n3cc(CCO)nn3)CC2)n1	G9a inh 50µM
Cc1ccn2c(Nc3ccc4c(c3)OCCO4)c(-c3ccc(C)o3)nc2c1	BAZ2B block 32µM, JMJD2A Tudor 45µM, G9a inh 25µM (no result: CtBP-E1A inh, Six1-Eya2 inh)
O=C(Nc1cccc([N+](=O)[O-])c1)N1CCCc2ccccc21	none
N#C/C(=C\c1ccccc1)C(=O)Nc1nncs1	G9a inh 50µM
CCOc1ccc(/C=N/NC(=O)c2ccncc2)cc1OC	none (no result: BAZ2B block, HP1b binding inh, JMJD2A Tudor, G9a inh)
c1ccc(N2CCN(CCCOc3ccc4c(c3)OCO4)CC2)cc1	G9a inh 20µM (no result: BAZ2B block, CtBP-E1A inh, HP1b binding inh, JMJD2A Tudor, Six1-Eya2 inh)
Oc1ccc(/C=N/n2c(-c3ccccc3)n[nH]c2=S)cc1Br	JMJD2A Tudor 8.91µM, G9a inh 0.891µM (no result: CtBP-E1A inh)
Cc1cn(C)c(CC(=O)NCc2cccc(Cl)c2)c1C(=O)O	none (no result: CtBP-E1A inh, Six1-Eya2 inh)
Cc1occc1C(=O)NNC(=S)Nc1cccc([N+](=O)[O-])c1	G9a inh 11.2µM
O=c1c2sccc2[nH]c(=S)n1Cc1ccccc1	G9a inh 10µM
CC(/C=C/C(=O)c1ccc(C)cc1)=C\c1ccccc1	none
COCCCNCCOc1ccccc1-c1ccccc1	JMJD2A Tudor 25µM, G9a inh 7.9µM
CNC(=S)N(CCc1c(C)[nH]c2ccc(Cl)cc12)Cc1cccnc1	BAZ2B block 71µM, JMJD2A Tudor inconclusive
COc1ccccc1C=CC(=O)C=Cc1ccccc1OC	none (no result: BAZ2B block, G9a inh)
O=C(/C=C/c1cn(-c2ccccc2)nc1-c1ccc2c(c1)OCCO2)NCCO	none
CCOC(=O)c1ccc(NC(=O)c2c(NCc3cc(OC)c(OC)cc3OC)sc3c2CCCC3)cc1	BAZ2B block 25µM, HP1b binding inh inconclusive, JMJD2A Tudor 25µM, G9a inh 7.1µM (no result: CtBP-E1A inh, Six1-Eya2 inh)
CC(C)C(=O)Nc1ccc(-c2nc3ccccc3c(=O)o2)cc1	CtBP-E1A inh inconclusive, Six1-Eya2 inh -76 (no result: G9a inh)
